Assay results reported in PubChem BioAssay.
A number with no mark means an inactive call. Activity calls are given as the source filed them.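 How the source made its calls, unless noted: active means mean inhibition above 46.5%, the solvent-only control mean plus 3 SD; inactive means the rest.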

What follows are molecules tested on transactivating tegument protein VP16 (Human herpesvirus 1) (assay: VP16 transactivation reporter inhibitors, counter-screen for SRC2 inhibitor project, cell-based, luminescence, single concentration (AID 652007; in the data active means inhibition above about 36%)). Conditions: cell-based VP16 transactivation luciferase reporter, at 8.9 µM, stronger effect = higher value.

Compound | inhibition
Nc1ccc2c(c1)C(=O)C(=O)c1ccccc1-2 | 97% (active)
COc1ccc(S(=O)(=O)/N=C2\C=C(Nc3ccc(O)cc3)C(=O)c3ccccc32)cc1 | 67% (active)
Cc1ccc(C(C)C)c(OCc2ccc(C(=O)N/N=C/c3ccc(O)cc3O)cc2)c1 | 20.9%
Cc1ccc(C(C)C)c(OCc2ccc(C(=O)N/N=C/c3cccc(O)c3O)cc2)c1 | 34.8%
Cn1nc(-c2ccccn2)nc2c(=O)n(C)c(=O)nc1-2 | 13.4%
COC(=O)c1cc(C)nc2c1C(=O)C(=O)C=C2N1CCOCC1 | 54.2% (active)
O=C(Nc1ccc(OC(F)(F)F)cc1)c1ccc2c(c1)no[n+]2[O-] | -77.2%
COc1cccc(N2CCN(c3ncnc4c3[nH]c3ccc(F)cc34)CC2C)c1 (stereo unspecified) | 95.4% (active)

What follows are molecules tested against Nuclear receptor coactivator 2 (Homo sapiens) (UniProt Q15596) (assay: SRC2 coactivator transcriptional activity inhibitors, confirmation, cell-based, luminescence, HEK293, triplicate (AID 652008;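 further: 0% = DMSO-treated cells and 100% = Gossypol at 36 µM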)). Conditions: HEK293 GAL4-SRC2 luciferase reporter, at 8.9 µM, stronger effect = higher value.
Nuclear receptor coactivator 2 (Homo sapiens), sequence (Q15596 whole entry, looked up, the tested form may be a part): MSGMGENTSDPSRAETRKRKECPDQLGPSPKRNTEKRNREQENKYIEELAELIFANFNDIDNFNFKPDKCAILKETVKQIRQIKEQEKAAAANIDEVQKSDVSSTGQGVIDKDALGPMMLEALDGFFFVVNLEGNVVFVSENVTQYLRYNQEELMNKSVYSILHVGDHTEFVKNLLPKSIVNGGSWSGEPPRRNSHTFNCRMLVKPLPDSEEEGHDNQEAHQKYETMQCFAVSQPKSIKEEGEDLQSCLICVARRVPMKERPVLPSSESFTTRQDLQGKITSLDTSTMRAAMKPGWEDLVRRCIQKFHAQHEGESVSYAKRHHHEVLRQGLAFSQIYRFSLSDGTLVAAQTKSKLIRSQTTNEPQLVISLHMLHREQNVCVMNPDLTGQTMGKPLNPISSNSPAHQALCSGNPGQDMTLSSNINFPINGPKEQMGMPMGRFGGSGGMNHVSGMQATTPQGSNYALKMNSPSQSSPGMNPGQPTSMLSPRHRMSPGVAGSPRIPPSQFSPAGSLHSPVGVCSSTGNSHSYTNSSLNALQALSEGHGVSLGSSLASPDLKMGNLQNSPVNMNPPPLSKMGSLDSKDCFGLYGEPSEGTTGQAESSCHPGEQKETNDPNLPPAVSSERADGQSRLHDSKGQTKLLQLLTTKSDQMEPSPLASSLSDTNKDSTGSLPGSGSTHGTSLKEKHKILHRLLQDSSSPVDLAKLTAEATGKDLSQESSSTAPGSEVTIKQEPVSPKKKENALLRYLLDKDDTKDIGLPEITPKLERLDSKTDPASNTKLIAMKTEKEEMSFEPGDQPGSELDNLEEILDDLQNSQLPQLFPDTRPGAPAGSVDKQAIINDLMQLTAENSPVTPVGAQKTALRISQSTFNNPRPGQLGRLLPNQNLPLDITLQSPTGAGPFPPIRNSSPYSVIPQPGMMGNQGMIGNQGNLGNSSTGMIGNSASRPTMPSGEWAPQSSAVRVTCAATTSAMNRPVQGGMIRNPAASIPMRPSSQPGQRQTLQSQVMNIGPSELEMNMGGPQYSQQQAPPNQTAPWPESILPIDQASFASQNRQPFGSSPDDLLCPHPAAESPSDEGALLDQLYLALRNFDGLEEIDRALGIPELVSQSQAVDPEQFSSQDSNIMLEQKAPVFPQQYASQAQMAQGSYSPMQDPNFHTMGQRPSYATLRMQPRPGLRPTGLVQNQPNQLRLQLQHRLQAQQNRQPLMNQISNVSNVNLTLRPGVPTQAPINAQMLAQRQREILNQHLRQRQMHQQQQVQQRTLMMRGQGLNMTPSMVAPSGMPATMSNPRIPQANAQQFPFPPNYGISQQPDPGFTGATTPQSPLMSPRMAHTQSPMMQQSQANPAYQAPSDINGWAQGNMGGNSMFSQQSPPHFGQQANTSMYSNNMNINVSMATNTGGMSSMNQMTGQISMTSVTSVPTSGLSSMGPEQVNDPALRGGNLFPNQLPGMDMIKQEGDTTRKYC

Compound | inhibition
Nc1ccc2c(c1)C(=O)C(=O)c1ccccc1-2 | 98.8% (active)
COc1ccc(S(=O)(=O)/N=C2\C=C(Nc3ccc(O)cc3)C(=O)c3ccccc32)cc1 | 73% (active)
Cc1ccc(C(C)C)c(OCc2ccc(C(=O)N/N=C/c3ccc(O)cc3O)cc2)c1 | 68.3% (active)
Cc1ccc(C(C)C)c(OCc2ccc(C(=O)N/N=C/c3cccc(O)c3O)cc2)c1 | 83.9% (active)
Cn1nc(-c2ccccn2)nc2c(=O)n(C)c(=O)nc1-2 | 70.7% (active)
COC(=O)c1cc(C)nc2c1C(=O)C(=O)C=C2N1CCOCC1 | 99.2% (active)
O=C(Nc1ccc(OC(F)(F)F)cc1)c1ccc2c(c1)no[n+]2[O-] | -55.7%
COc1cccc(N2CCN(c3ncnc4c3[nH]c3ccc(F)cc34)CC2C)c1 (stereo unspecified) | 99.5% (active)
